# According to ChEMBL document CHEMBL1961873, “Compounds: GSK PKIS; Assays: Nanosyn kinase panel” (2012):
# How the values were obtained:
# [1] = target: T1, Ephrin type-B receptor 2 (Homo sapiens) (UniProt P29323); conditions: at 1 µM
# T1 sequence (whole entry): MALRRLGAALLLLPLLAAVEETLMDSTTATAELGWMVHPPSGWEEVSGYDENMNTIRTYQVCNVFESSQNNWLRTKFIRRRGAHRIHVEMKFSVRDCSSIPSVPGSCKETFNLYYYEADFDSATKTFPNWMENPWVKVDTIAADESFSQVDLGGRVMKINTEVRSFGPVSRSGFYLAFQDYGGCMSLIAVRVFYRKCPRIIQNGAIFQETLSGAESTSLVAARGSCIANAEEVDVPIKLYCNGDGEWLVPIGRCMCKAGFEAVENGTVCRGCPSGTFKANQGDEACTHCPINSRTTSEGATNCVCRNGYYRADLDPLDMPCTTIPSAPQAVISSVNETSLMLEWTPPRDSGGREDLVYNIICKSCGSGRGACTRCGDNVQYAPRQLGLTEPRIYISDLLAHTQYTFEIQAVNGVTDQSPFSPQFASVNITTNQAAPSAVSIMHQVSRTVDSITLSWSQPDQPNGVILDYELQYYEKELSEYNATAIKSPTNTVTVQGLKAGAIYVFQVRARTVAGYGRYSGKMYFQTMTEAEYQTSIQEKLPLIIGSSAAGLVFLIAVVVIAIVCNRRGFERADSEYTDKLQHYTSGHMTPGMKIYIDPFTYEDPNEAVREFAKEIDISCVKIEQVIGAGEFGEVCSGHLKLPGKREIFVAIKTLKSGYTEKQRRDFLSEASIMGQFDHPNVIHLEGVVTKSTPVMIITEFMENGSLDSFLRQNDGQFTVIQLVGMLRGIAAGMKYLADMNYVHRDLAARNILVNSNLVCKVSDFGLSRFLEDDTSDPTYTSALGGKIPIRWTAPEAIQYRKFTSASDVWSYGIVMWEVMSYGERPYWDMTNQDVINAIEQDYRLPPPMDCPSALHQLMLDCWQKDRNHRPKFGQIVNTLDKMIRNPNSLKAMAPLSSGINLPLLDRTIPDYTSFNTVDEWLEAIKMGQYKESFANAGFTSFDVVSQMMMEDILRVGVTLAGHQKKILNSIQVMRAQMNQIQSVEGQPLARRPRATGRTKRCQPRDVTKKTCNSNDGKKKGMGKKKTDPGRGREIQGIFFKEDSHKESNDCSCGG
# [2] = target: T2, Ephrin type-B receptor 3 (Homo sapiens) (UniProt P54753); conditions: at 0.1 µM
# T2 sequence (whole entry): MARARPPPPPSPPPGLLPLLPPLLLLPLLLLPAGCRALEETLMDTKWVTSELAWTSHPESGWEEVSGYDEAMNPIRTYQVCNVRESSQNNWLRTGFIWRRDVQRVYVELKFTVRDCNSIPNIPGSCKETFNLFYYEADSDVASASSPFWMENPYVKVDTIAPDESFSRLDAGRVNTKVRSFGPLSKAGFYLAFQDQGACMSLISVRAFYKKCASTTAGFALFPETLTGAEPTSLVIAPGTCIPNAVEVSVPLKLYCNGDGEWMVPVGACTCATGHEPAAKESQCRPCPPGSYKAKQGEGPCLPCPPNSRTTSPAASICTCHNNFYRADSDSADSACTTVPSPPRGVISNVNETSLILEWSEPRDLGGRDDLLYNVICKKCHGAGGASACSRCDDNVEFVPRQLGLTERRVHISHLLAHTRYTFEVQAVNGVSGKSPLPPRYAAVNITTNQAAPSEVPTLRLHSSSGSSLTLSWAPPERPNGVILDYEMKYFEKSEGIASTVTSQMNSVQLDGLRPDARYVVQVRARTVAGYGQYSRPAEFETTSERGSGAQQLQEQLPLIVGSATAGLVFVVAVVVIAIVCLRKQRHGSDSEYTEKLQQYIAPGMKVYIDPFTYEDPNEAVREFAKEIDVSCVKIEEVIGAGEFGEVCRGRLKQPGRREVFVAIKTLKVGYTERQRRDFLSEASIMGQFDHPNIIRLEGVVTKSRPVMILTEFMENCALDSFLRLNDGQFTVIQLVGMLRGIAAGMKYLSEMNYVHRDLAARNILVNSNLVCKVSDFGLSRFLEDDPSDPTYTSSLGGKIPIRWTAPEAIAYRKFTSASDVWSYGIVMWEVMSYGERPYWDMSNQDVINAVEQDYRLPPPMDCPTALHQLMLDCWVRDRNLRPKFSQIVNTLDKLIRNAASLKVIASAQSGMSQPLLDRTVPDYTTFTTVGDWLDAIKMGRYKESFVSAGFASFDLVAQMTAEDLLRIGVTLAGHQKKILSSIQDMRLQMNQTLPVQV
# [3] = target: T2, Ephrin type-B receptor 3 (Homo sapiens); conditions: at 1 µM
# [4] = target: T3, Ephrin type-B receptor 4 (Homo sapiens) (UniProt P54760); conditions: at 0.1 µM
# T3 sequence (whole entry): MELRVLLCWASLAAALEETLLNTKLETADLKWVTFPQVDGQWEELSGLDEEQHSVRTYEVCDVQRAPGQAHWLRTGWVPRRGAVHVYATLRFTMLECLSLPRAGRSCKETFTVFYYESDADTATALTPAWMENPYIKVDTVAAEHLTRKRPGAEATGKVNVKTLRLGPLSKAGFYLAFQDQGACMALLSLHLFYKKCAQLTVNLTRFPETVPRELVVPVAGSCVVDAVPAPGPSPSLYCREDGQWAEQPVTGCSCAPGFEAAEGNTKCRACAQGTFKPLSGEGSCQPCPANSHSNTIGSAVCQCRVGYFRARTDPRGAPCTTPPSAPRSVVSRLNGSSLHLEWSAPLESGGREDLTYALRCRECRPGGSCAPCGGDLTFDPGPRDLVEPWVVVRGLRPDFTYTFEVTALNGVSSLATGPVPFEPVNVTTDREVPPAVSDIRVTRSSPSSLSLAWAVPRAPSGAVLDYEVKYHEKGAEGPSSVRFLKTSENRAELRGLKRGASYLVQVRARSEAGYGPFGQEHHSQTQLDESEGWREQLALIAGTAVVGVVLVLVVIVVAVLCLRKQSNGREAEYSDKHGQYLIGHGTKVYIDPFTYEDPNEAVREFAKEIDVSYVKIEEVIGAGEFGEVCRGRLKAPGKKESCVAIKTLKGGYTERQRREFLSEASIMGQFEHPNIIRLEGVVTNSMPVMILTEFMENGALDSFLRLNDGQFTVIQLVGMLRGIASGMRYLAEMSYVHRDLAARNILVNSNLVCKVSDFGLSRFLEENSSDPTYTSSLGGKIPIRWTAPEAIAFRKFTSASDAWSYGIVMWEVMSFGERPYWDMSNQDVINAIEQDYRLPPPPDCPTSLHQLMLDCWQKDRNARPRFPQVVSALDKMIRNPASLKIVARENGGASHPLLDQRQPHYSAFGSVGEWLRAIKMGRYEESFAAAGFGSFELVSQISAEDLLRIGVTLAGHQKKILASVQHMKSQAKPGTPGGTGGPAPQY
# [5] = target: T3, Ephrin type-B receptor 4 (Homo sapiens); conditions: at 1 µM
# [6] = target: Receptor tyrosine-protein kinase erbB-2 (Homo sapiens) (UniProt P04626); conditions: at 0.1 µM
# [7] = target: Receptor tyrosine-protein kinase erbB-2 (Homo sapiens) (UniProt P04626); conditions: at 1 µM
# [8] = target: Receptor tyrosine-protein kinase erbB-4 (Homo sapiens) (UniProt Q15303); conditions: at 0.1 µM
# [9] = target: Receptor tyrosine-protein kinase erbB-4 (Homo sapiens) (UniProt Q15303); conditions: at 1 µM
# [10] = target: Tyrosine-protein kinase Fer (Homo sapiens) (UniProt P16591); conditions: at 0.1 µM
# [11] = target: Tyrosine-protein kinase Fer (Homo sapiens) (UniProt P16591); conditions: at 1 µM
# [12] = target: Tyrosine-protein kinase Fes/Fps (Homo sapiens) (UniProt P07332); conditions: at 0.1 µM
# [13] = target: Tyrosine-protein kinase Fes/Fps (Homo sapiens) (UniProt P07332); conditions: at 1 µM
# [14] = target: Fibroblast growth factor receptor 1 (Homo sapiens) (UniProt P11362); conditions: at 0.1 µM
# [15] = target: Fibroblast growth factor receptor 1 (Homo sapiens) (UniProt P11362); conditions: at 1 µM
# [16] = target: Fibroblast growth factor receptor 2 (Homo sapiens) (UniProt P21802); conditions: at 0.1 µM
# [17] = target: Fibroblast growth factor receptor 2 (Homo sapiens) (UniProt P21802); conditions: at 1 µM
# [18] = target: Fibroblast growth factor receptor 3 (Homo sapiens) (UniProt P22607); conditions: at 0.1 µM
# [19] = target: Fibroblast growth factor receptor 3 (Homo sapiens) (UniProt P22607); conditions: at 1 µM
# [20] = target: Fibroblast growth factor receptor 4 (Homo sapiens) (UniProt P22455); conditions: at 0.1 µM;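 note: values are mean percent inhibition of FGFR4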
# Tyrosine-protein kinase Fes/Fps (Homo sapiens), sequence (P07332 whole entry): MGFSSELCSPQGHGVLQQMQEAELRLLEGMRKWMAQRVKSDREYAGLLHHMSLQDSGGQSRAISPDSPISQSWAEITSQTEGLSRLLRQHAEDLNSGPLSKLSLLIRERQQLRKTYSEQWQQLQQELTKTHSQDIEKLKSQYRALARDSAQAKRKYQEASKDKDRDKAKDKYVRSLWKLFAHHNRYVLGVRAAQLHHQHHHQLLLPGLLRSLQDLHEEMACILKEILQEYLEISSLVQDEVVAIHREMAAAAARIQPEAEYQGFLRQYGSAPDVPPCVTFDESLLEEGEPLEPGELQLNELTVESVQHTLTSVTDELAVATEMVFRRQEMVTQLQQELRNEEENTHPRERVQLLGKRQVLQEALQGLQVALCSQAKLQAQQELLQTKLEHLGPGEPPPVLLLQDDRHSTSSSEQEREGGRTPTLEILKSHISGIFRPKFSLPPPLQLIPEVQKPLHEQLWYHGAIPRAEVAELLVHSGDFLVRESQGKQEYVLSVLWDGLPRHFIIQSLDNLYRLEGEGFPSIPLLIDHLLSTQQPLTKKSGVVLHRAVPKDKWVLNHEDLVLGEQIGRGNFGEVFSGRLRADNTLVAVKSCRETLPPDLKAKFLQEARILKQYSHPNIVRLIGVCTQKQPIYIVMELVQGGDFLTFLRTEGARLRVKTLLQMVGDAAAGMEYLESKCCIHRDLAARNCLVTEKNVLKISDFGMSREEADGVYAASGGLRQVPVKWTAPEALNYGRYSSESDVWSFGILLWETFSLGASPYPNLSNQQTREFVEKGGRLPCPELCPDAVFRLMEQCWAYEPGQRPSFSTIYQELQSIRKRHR
# Receptor tyrosine-protein kinase erbB-4 (Homo sapiens), sequence (Q15303 whole entry): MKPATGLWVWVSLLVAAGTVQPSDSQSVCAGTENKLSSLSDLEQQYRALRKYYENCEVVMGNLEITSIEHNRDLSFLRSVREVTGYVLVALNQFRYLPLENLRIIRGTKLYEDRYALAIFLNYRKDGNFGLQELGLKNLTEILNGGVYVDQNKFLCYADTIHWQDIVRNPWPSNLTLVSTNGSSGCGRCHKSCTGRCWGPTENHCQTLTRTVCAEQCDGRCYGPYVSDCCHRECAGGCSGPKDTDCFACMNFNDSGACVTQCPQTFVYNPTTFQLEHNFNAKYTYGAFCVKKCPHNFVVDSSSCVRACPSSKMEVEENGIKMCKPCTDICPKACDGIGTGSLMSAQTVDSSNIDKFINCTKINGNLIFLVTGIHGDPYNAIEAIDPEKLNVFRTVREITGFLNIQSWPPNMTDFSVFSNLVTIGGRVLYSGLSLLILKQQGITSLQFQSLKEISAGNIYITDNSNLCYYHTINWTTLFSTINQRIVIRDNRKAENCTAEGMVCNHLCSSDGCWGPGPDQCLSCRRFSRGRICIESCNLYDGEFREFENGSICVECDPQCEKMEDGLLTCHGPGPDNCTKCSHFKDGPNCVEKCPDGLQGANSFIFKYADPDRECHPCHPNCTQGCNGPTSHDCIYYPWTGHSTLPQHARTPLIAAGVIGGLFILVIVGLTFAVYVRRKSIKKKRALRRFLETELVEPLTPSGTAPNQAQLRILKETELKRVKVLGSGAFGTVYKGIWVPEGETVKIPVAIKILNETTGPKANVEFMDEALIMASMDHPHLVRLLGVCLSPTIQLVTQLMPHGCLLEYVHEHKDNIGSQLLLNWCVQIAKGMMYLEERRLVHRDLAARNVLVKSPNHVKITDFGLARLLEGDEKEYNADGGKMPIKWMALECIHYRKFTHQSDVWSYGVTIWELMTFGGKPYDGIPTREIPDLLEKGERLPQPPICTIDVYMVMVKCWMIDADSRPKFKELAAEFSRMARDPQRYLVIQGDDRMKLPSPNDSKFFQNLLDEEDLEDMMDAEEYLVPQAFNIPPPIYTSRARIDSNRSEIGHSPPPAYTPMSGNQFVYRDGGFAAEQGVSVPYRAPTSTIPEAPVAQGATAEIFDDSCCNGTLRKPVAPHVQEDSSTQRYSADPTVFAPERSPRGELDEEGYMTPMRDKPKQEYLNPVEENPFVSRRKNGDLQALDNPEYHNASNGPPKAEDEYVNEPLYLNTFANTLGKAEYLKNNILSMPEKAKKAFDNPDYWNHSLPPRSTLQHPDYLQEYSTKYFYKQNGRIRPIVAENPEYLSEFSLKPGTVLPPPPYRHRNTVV
# Receptor tyrosine-protein kinase erbB-2 (Homo sapiens), sequence (P04626 whole entry): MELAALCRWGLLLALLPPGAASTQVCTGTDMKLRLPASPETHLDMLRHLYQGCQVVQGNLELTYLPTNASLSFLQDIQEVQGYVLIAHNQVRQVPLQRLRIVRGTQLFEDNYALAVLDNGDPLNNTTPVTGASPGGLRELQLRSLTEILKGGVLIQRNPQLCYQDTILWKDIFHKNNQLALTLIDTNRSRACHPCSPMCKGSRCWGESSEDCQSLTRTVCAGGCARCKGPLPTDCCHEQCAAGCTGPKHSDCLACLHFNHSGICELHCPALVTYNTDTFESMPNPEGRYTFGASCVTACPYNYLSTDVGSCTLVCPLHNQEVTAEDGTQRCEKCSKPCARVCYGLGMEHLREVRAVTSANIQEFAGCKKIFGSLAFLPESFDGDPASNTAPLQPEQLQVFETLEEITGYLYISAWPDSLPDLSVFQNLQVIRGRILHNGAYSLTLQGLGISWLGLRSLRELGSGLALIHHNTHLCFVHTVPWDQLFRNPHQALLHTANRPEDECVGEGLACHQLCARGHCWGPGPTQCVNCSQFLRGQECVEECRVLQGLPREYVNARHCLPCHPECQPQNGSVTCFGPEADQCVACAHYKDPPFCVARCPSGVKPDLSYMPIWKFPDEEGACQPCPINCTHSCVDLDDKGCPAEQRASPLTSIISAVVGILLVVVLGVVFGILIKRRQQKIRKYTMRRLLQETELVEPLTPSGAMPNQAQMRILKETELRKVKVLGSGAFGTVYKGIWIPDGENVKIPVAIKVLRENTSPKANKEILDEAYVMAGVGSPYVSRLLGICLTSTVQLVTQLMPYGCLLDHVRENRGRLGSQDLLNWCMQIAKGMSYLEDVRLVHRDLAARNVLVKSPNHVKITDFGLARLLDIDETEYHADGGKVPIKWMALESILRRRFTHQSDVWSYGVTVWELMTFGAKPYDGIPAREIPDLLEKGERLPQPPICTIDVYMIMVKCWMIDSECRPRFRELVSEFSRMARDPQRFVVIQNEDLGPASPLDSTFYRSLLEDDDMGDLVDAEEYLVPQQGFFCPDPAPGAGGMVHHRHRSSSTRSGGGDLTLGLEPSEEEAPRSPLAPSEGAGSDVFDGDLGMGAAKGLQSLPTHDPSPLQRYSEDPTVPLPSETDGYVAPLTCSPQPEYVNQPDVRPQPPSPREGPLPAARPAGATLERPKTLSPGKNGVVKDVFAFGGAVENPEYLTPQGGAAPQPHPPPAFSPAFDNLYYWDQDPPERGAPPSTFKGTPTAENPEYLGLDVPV
# Fibroblast growth factor receptor 2 (Homo sapiens), sequence (P21802 22-821 limits assumed): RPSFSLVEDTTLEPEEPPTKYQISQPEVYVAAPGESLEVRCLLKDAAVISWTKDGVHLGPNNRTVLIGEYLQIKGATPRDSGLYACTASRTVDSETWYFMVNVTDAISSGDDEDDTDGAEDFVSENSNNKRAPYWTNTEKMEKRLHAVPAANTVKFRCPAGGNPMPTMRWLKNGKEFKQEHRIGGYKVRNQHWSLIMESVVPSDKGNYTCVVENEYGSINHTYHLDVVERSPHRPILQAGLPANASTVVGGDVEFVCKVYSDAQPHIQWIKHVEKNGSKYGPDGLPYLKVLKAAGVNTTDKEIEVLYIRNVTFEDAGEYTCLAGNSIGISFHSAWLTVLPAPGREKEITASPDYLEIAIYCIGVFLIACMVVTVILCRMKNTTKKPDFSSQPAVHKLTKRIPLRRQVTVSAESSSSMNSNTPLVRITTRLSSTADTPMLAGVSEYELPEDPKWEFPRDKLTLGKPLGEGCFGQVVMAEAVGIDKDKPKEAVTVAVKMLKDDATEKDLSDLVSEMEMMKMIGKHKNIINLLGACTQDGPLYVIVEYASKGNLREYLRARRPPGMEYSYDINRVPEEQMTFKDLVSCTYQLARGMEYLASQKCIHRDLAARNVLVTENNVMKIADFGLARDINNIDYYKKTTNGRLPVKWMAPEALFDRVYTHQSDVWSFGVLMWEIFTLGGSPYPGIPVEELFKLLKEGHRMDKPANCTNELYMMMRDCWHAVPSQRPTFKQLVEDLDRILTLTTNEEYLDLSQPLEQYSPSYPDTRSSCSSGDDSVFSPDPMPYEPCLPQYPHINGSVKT
# Fibroblast growth factor receptor 1 (Homo sapiens), sequence (P11362 22-822 limits assumed): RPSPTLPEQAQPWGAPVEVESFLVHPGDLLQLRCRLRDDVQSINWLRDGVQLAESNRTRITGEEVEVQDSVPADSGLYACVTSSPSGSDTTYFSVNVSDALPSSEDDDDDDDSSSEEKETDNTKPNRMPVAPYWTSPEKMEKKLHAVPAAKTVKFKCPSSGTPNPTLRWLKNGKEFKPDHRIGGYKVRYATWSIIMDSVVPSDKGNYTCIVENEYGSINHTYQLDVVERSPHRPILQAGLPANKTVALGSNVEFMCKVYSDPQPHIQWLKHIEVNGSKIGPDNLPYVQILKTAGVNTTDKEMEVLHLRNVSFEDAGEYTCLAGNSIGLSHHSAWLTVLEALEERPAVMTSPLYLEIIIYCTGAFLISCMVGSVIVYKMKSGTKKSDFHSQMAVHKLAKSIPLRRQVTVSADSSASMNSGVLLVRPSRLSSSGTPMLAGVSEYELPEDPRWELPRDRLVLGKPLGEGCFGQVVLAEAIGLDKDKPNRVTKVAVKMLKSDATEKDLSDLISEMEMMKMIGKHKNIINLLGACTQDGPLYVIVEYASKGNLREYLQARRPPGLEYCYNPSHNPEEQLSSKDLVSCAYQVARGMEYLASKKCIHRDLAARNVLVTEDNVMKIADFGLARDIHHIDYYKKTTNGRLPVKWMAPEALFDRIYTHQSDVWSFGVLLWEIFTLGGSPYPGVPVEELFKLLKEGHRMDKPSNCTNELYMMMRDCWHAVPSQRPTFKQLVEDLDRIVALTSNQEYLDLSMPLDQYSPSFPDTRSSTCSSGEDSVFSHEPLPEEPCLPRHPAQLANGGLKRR
Structure (SMILES),inhibition [1] [%],inhibition [2] [%],inhibition [3] [%],inhibition [4] [%],inhibition [5] [%],inhibition [6] [%],inhibition [7] [%],inhibition [8] [%],inhibition [9] [%],inhibition [10] [%],inhibition [11] [%],inhibition [12] [%],inhibition [13] [%],inhibition [14] [%],inhibition [15] [%],inhibition [16] [%],inhibition [17] [%],inhibition [18] [%],inhibition [19] [%],inhibition [20] [%]
COc1cc(Nc2ncc3c(C)nc(-c4cccc(Oc5ccccc5)c4)n3n2)cc(OC)c1OC,8.52,4.24,1.21,2.59,2.97,1.99,-3.48,7.04,8.43,3.91,7.1,2.66,3.2,2.41,-0.38,0.66,5.14,3.25,3.03,1.38
COc1cc(Nc2ncc(-c3ccccc3)o2)cc(OC)c1OC,5.83,-5.87,-2.19,1.05,3.25,0.87,-1.74,-4.19,-2.66,-1.48,2.66,0.68,-1.45,-3.33,8.79,4.47,27,1.69,16.6,-0.19
C/C(Nc1ccc(S(N)(=O)=O)cc1)=C1/C(=O)Nc2ccccc21,-0.51,-3.87,-3.57,-2.17,-2.22,-3.56,-3.5,-5.37,-8.14,0.46,10.5,-2.91,-3.39,-4.77,6.33,0.2,21.1,0.94,21,1.73
NC(=O)Cc1ccccc1Oc1nccc(-c2c(-c3ccc(F)cc3)ncn2C2CCNCC2)n1,6.53,3.13,4.05,0.65,2.09,2.21,-1.85,12.1,17.1,6.39,4.36,1.68,2.12,5.6,3.15,1.69,5.26,3.66,3.8,0.37
COc1cccc(-n2cnc3c(N/N=C/c4ccncc4)ncnc32)c1,16.2,-8.69,-4.51,-2.1,0.65,0.94,7.49,-3.73,2.45,4.18,4.82,-0.04,-1.27,-7.19,-2.61,-3.25,10.7,-3.58,3.63,-4.06
C#Cc1cccc(Nc2ncnc3ccc(OCCCCNCCS(C)(=O)=O)cc23)c1,19.4,4.21,0.73,1.68,-1.52,6.37,29.9,24.8,63.8,2.76,3.37,2.69,6.01,0.37,0.98,1.4,2.36,5.79,3.33,-4.44
CN(C)CCCNc1nccc(-c2c(-c3ccc(F)cc3)nn3cc(C(F)(F)F)ccc23)n1,19.7,0.41,-0.85,-2.73,0.9,0.46,-1.57,0.88,-0.51,1.94,1.37,0.87,1.2,0.95,0.04,-2.72,0.99,-1.5,-0.97,-3.68
CCc1ccc(Oc2nccc(-c3c(-c4ccc(F)cc4)ncn3C3CCNCC3)n2)cc1,9.06,4.55,4.56,1.97,3.15,1.55,7.71,7.62,11.6,-1.66,3.15,3.41,3.8,7.59,4.77,9.05,5.8,7.97,5,7.02
NC(=O)c1cc(-c2ccncc2)cc(-c2ccccc2)c1N,57.7,7.22,21.1,7.68,36,4.68,8.53,21.7,33.8,6.01,4.57,3.8,3.92,8.68,6.54,5.47,8.42,7.6,6.17,0.6
Cc1ccc(C(=O)NC2CCC2)cc1-c1ccc(C(=O)NCC2CC2)cc1,2.05,3.94,1.11,1.02,3.17,3.5,8.52,16.7,17.7,4.2,2.82,2.48,1.75,5.21,0.27,2.36,3.31,3.29,3.04,0.25
O=C1NC(=O)C(c2cccc(Cl)c2)=C1Nc1ccc(Cl)c(C(=O)O)c1,3.04,10.6,4.29,0.79,0.05,2.66,1.74,7.3,10,3.46,2.51,2.13,2.52,3.46,16.2,8.43,20.6,6.79,24.8,-1.89
NC(=O)c1ccc(Oc2nccc(-c3c(-c4ccc(F)cc4)ncn3C3CCNCC3)n2)cc1,4.72,4.03,3.75,3.7,3.09,3.73,3.35,5.71,8.73,7.08,10.6,4.82,4.5,5.23,8.19,11.3,8.04,11,6.64,5.18
NC(=O)c1cc(-c2ccc(F)cc2)cc(-c2ccncc2)c1N,8.83,5.88,5.99,3.64,3.21,4.35,4.97,7.7,11.7,1.98,1.93,3.18,3.59,5.1,3.07,1.81,4.41,4.84,2.54,-4.89
